Source: PubChem
CHO-K1 Ca ag: counter-screen for M1 agonists: effect in parental CHO-K1 cells; 0.48% of 360,000 active; AID 602248; Fluo-8 calcium fluorescence; scaled to maximal ATP response, vehicle zero; activation, % at 3 µM; in the data active = activation above about 15%;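 note: untransfected CHO-K1 host cells lacking M1 receptor as counterscreen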
CHRM1 antagonist: blocks human M1 muscarinic receptor | inhibition, % at 3 µM | 1.3% of 360,000 active | CHO-K1 hM1, Fluo-8 calcium fluorescence, ACh EC80 antagonist | P11229;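 active = percent inhibition above its own plate's cutoff, namely the mean of that plate's compound wells plus 3 SD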;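 note: peak over basal fluorescence ratio during 140 s after agonist addition; 0% = ACh EC80 plus DMSO and 100% = DMSO alone without agonist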
Target sequence (P11229 whole entry, looked up): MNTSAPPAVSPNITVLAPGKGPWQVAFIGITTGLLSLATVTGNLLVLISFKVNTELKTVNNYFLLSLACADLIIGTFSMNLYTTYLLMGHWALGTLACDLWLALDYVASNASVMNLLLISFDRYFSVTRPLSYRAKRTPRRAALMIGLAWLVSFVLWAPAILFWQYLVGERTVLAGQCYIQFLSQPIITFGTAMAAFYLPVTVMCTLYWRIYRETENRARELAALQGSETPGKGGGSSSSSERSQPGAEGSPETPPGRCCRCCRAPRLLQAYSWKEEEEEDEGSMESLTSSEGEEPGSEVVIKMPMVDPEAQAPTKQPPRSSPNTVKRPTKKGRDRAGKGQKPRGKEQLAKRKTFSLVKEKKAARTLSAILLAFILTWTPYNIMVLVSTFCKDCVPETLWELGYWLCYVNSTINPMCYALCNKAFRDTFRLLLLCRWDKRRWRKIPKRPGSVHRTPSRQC
CHO-K1 Ca PAM: counter-screen for M1 PAMs: effect in parental CHO-K1 cells; ATP EC20, Fluo-8 calcium fluorescence; 0% at ATP EC20, 100% at ATP max; activation, % at 3 µM; 0.02% of 360,000 active;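 active = activation above the run cutoff, the mean activation of all test compounds plus 3 SD, cut at about 40% in these data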;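 note: peak over basal fluorescence ratio in a 140 s read after ATP addition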
M1 ag: activates human CHRM1 receptor; CHO-K1 hM1, Fluo-8 calcium fluorescence, agonist mode; 0% DMSO, 100% acetylcholine EC100; P11229; activation, % at 3 µM; AID 588814; 0.33% of 360,000 active;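 active = activation above the run's mean compound activation plus 3 SD, cut at about 16% in these data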;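 note: peak over basal fluorescence ratio within a 140 s kinetic read after compound addition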
M1 PAM: positive allosteric modulators of human M1 muscarinic receptor. P11229. CHO-K1 hM1, Fluo-8 calcium fluorescence, ACh EC20; 0% = ACh EC20, 100% = maximal ACh. activation, % at 3 µM. 0.088% of 360,000 active. AID 588819; in the data active = activation above about 19%, passing the limit was not always enough
CHO-K1 Ca antag: nonselective inhibitor or artifact in parental CHO-K1 cells; ATP-induced calcium, Fluo-8 fluorescence; inhibition, % at 3 µM; AID 602250; 0.6% of 360,000 active;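 active = inhibition above a per-plate cutoff, the plate's mean sample inhibition plus 3 SD, cut at about 24% in these data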;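 note: 0% = DMSO plus EC80 ATP and 100% = DMSO alone without ATP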
Numbers without * were called inactive. In the library only some 2.3% were active in any assay of this set; here they are far more common.

SMILES | CHO-K1 Ca ag | CHRM1 antagonist | CHO-K1 Ca PAM | M1 ag | M1 PAM | CHO-K1 Ca antag
C1=C(c2ccc(-c3ccccc3)cc2)Nc2ncnn2C1c1ccco1 (centres undefined) | 38* | 45* | -11 | 120* | -30 | 29*
CCCCOc1cccc(C(=O)Nc2ccc(N3CCN(CC)CC3)cc2)c1 | 5 | 75* | 7 | -6 | -25 | -7
Fc1ccc(CNCc2ccc3c(c2)OCO3)cc1 | 0 | -13 | -9 | -1 | 13 | 10
COc1ccc(S(=O)(=O)CCC(=O)N2CCN(c3ccc([N+](=O)[O-])cc3)CC2)cc1 | 10 | 48* | -3 | 0 | -19 | -11
COc1ccc(C(C)(C)C)cc1NC(=O)COc1ccc(-c2nnco2)cc1 | 1 | 5 | 9 | -3 | 4 | -22
O=P(CCCCCCCCCP(=O)(c1ccccc1)c1ccccc1)(c1ccccc1)c1ccccc1 | 6 | 32* | -1 | 2 | -10 | 16
Cc1ccc(S(=O)(=O)N2CCOCC2)cc1NC(=O)COC(=O)CNC(=O)c1ccc(C(C)(C)C)cc1 | 4 | -12 | 23 | -6 | 9 | -2
Cc1ccc(S(=O)(=O)N2C[C@H]3C(=O)C[C@@H](c4cccc(Cl)c4)N(S(=O)(=O)c4ccc(C)cc4)[C@H]3C[C@H]2c2ccccc2)cc1 | 1 | -11 | 10 | -1 | 8 | -9
O=C1Nc2ccccc2Oc2cc([N+](=O)[O-])cc(Oc3ccccc3)c21 | 4 | -7 | 8 | 3 | 4 | 3
Cc1ccc(NC(=O)Cn2nnc(C(=O)NCCc3ccccc3)c2N)c(C)c1 | 0 | -16 | 8 | 0 | 20 | -12
CCOc1ccc(NC(=S)N(CCCN2CCCC2)Cc2cccn2Cc2ccc(Cl)cc2)cc1 | 1 | -4 | 6 | -5 | 5 | -3
NCCCC(=O)N1c2ccccc2Sc2ccc(Cl)cc21 | 5 | 100* | 22 | -9 | -28 | -9
Cc1ccc2c(c1)nnn2C1CCN(S(=O)(=O)c2ccc(C(=O)O)cc2)CC1 | 3 | 5 | 12 | -4 | 3 | -12
CC(C)(C)c1ccc(CC(=O)N2CCC2(C)C(=O)Nc2cnc3ccccc3c2)cc1 (centres undefined) | 11 | 36* | 10 | 0 | -21 | -2
CC(C)(C)OC(=O)NC1CC2CCCC(C1)N2Cc1ccccc1 (centres undefined) | 0 | 98* | 13 | -9 | -30 | -13
Cc1cc(=S)cc(C)n1CCCO | 0 | 6 | -4 | -7 | -2 | 29*
O=[N+]([O-])c1ccc(N=Nc2c(Cl)cc(O)cc2Cl)cc1 | 17* | 32* | -22 | 7 | -5 | 40*
O=C(C[n+]1cc(-c2ccccc2)n2c1CCC2)N1c2ccccc2Sc2ccccc21 | 0 | 99* | 18 | -8 | -26 | -6
Cc1ccc(C)c(NC(=O)COC(=O)c2ccc3c(c2)OCCO3)c1 | 1 | -6 | 5 | -2 | 4 | -10
Cc1cccc(C)c1-n1c(C)cc(/C=N\Nc2ccc([N+](=O)[O-])cn2)c1C | 3 | 35* | -2 | -2 | -14 | 13
Cc1ccc(C2(C)NC(=O)N(CC(=O)N3CCc4ccccc43)C2=O)cc1 (centres undefined) | 20* | -17 | 11 | 29* | 8 | -17
CC(C)N1CCN(c2ccncc2S(=O)(=O)N2CCCCC2)CC1 | 2 | 98* | 13 | -7 | -29 | 2
COCCN1CCC(CNCc2cn(-c3cc(C)ccc3C)nc2-c2ccccc2)C1 (centres undefined) | 0 | -6 | -2 | -12 | 3 | 26*
O=C(COc1ccccc1)NC(=S)Nc1cccc2cc(O)ccc12 | 11 | -4 | 10 | 19* | 10 | 4
O=C(N/N=C/c1cc(Br)cc(Br)c1O)c1cccc(N2CCCC2=O)c1 | -1 | -2 | 1 | -9 | 9 | 34*
SMILES | CHO-K1 Ca ag | CHRM1 antagonist | CHO-K1 Ca PAM | M1 ag | M1 PAM | CHO-K1 Ca antag
O=C1CC[C@@]23CCCN2C(=O)CCCC3C1 (some centres undefined) | 0 | -20 | 17 | 7 | 17 | -15
CCCOc1ccc(F)cc1-c1cc(C(=O)NCCOC)[nH]n1 | 0 | -11 | 22 | -2 | 8 | 3
Cc1cc(C)n(CCC(=O)N2CCN(S(=O)(=O)c3ccccc3)CC2)n1 | 1 | -10 | 11 | -3 | 8 | -10
O=C(CN1C(=O)NC2(CCCCCCC2)C1=O)NCc1ccc(Cl)cc1 | 2 | -4 | 32 | -2 | 7 | -26
CCOC(=O)c1c(C)[nH]c(C(=O)CN2C(=O)NC(C)(c3ccc(C)cc3)C2=O)c1C (centres undefined) | 19* | 2 | 28 | 22* | 13 | 2
CCOc1ccccc1-c1c2cc(O)c(=O)cc-2oc2cc(O)c(O)cc12 | 17* | 1 | 11 | 17* | -4 | 3
O=C(Nc1cccc(Cl)c1N1CCCC1)c1ccc([N+](=O)[O-])o1 | 0 | 2 | 8 | 0 | 8 | 1
Cc1cc(C(O)c2ncc(-c3cccc4ccccc34)[nH]2)ccc1F (centres undefined) | 0 | 2 | -10 | -5 | -5 | 24*
COc1ccc(C(=O)N2CCCC(c3cc(C(=O)NCc4ccccc4)no3)C2)cc1 (centres undefined) | 1 | -10 | 14 | -1 | 5 | -9
O=[N+]([O-])c1cccc(-c2cc3cccc[n+]3cc2-c2cccc([N+](=O)[O-])c2)c1 | 0 | 1 | 14 | -10 | 5 | -4
Cc1ccc(N2C(=O)C3N=NN(CC(=O)N4N=C(c5ccccc5)CC4c4ccccc4)C3C2=O)cc1 (centres undefined) | -1 | 5 | -20 | -4 | 0 | 24*
C[C@@]12C(=O)Nc3cc(F)c(F)cc3C(=O)N1[C@H]1c3ccccc3OC[C@@H]1[C@@H]2c1ccccc1 | 1 | 79* | 8 | -6 | -32 | -16
COCC(=O)Nc1nc(-c2ccc([N+](=O)[O-])cc2)cs1 | 4 | -10 | 16 | -3 | 9 | -17
CC(C(=O)Nc1ccc(OCc2ccccc2)cc1)N1CCCC1 (centres undefined) | 1 | 49* | -13 | -8 | -24 | 0
Cc1cc(/C=C2\SC(=S)NC2=O)c(C)n1-c1ccccc1 | 2 | -21 | -24 | 1 | 12 | 6
Clc1ccc(-c2noc(CN3CCCC3)n2)cc1 | 1 | -3 | 25 | -4 | -3 | -10
O=C(CS(=O)CC(=O)N(CC(=O)NC1CCCC1)C1CCCC1)Nc1ccc(F)cc1 (centres undefined) | 2 | 12 | -5 | -4 | 28* | 5
Cc1cccc(C)c1NC(=O)CN(Cc1ccccc1)Cc1ccccc1 | 6 | -24 | 15 | 18* | 2 | -9
O=[N+]([O-])c1ccccc1NC1CCN(Cc2ccccc2)CC1 | 0 | 47* | -19 | -9 | -25 | 8
Cc1ccc(-n2cc(-c3ccccc3)c3c(N4CCOCC4)ncnc32)cc1 | 4 | 43* | -4 | -3 | -12 | 7
COc1ccc(NC(=O)/C(Cl)=C(/Cl)S(=O)Cc2ccc(Cl)cc2)cn1 (centres undefined) | 1 | 28 | -14 | -5 | -4 | 30*
